The values that follow come from article PMC7862700, “An all-to-all approach to the identification of sequence-specific readers for epigenetic DNA modifications on cytosine”.

Holding throughout (assay): DAPPL (digital affinity profiling via proximity ligation, sequencing); 10 mM Tris-HCl pH 7.5, 50 mM NaCl, 1 mM DTT, 4% glycerol, room temperature, 30 min; GST-TFs on glutathione beads, 16-mer random dsDNA library, 0.1% formaldehyde crosslink after washing; high values mean tight binding
Holding throughout (conditions): protein: recombinant; tags: N-terminal GST; dsDNA, one strand shown

One test concerns the target T1, FLI1 (Homo sapiens, UniProt Q01543 1-452).
T1 sequence: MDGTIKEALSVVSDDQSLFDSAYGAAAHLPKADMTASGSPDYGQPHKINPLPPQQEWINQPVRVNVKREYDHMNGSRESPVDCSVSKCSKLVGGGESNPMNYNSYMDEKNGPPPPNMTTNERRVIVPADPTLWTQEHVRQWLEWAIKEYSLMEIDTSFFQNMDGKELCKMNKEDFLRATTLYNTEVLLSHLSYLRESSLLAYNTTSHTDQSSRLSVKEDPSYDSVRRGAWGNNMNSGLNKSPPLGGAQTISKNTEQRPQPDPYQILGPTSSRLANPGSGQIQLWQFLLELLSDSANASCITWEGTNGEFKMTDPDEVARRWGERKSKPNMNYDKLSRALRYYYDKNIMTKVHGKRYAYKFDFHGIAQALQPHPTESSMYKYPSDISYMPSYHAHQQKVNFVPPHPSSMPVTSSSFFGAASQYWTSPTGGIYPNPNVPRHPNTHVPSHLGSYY
In a few lines: (§1)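 Pools were built from human transcription factors expressed in yeast as GST fusions, captured on glutathione beads and DNA-barcoded, along with a tag-only sample. Incubation with 200 nmole of a 16-mer random double-stranded DNA library lasted 30 min at room temperature in Tris/NaCl/DTT/glycerol buffer, and was followed by washing, 0.1% formaldehyde crosslinking, proximity ligation, PCR amplification and Illumina NextSeq500 sequencing. Binding signal is the quotient of each hexamer's read frequency for a factor and its frequency for the tag-only sample.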

Another test has as its target T2, ELK1 (Homo sapiens, UniProt P19419 1-428).
T2 sequence: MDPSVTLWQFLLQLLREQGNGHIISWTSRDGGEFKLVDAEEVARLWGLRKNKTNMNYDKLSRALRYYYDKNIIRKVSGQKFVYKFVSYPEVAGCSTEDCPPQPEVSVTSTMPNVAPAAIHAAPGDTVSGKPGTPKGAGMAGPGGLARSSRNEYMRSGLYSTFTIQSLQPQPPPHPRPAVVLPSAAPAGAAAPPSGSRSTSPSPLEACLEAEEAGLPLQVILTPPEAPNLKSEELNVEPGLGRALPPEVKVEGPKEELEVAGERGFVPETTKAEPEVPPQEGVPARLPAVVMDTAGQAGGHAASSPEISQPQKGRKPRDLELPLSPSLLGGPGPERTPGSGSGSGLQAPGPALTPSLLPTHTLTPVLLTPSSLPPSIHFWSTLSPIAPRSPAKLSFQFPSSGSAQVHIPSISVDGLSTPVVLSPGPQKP
In a few lines: as §1

In another test the target is T3, GABPA (Homo sapiens, UniProt Q06546 1-454).
T3 sequence: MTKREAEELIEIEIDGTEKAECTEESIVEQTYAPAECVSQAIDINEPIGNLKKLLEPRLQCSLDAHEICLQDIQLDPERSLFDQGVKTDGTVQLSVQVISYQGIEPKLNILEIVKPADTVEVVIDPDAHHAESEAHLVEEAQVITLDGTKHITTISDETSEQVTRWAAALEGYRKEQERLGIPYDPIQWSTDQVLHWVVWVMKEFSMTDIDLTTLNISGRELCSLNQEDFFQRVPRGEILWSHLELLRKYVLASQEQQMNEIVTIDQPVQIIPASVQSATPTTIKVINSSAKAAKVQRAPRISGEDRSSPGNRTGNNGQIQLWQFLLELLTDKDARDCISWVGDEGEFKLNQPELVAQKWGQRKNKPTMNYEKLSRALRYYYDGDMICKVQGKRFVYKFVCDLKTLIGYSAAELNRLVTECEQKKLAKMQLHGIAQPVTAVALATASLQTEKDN
In a few lines: as §1

For another test, the target named is T4, ERG (Homo sapiens, UniProt P11308 1-479).
T4 sequence: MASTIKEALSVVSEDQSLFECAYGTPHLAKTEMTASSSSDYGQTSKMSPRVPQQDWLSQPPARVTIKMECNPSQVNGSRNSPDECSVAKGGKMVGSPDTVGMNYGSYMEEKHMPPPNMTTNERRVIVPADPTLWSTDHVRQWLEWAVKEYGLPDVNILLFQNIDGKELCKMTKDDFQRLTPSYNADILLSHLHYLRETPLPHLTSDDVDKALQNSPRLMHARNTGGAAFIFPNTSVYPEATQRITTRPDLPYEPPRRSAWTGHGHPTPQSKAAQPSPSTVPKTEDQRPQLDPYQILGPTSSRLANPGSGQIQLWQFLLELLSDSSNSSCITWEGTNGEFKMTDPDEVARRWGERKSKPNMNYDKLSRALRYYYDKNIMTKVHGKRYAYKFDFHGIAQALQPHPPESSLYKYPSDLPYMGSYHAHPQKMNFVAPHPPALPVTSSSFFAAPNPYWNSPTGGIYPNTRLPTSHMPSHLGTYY
A digest of the protocol:
as §1

A further test addresses ELF1 (Homo sapiens, UniProt P32519 1-619). In a few lines:
as §1

A further test concerns the target T5, EHF (Homo sapiens, UniProt Q9NZC4 1-300).
T5 sequence: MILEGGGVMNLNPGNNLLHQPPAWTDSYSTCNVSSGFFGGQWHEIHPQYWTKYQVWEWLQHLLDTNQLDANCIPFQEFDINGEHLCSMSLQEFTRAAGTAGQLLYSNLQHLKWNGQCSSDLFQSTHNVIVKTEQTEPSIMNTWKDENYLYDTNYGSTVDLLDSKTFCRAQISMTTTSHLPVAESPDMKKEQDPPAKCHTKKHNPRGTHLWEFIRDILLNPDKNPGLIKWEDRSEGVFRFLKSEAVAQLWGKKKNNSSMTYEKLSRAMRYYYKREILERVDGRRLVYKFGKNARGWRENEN
In a few lines: as §1

For the next test, the target named is SPI1 (Homo sapiens, UniProt P17947 1-270). In a few lines: as §1
For another test, the target named is SPIB (Homo sapiens, UniProt Q01892 1-262). In a few lines:
as §1

In a further test the target is T6, ELK3 (Homo sapiens, UniProt P41970 1-407).
T6 sequence: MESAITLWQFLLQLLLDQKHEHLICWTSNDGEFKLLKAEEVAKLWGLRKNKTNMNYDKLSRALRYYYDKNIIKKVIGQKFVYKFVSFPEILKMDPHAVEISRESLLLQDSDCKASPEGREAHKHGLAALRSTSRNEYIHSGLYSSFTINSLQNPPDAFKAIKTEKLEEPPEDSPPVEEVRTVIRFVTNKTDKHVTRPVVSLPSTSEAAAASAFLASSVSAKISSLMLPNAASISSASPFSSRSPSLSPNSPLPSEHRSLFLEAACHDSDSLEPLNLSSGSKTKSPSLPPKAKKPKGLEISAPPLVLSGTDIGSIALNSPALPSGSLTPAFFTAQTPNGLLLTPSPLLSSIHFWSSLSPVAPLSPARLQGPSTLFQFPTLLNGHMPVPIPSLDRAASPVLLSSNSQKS
A digest of the protocol:
as §1

Chain of SPIB (Q01892 whole entry): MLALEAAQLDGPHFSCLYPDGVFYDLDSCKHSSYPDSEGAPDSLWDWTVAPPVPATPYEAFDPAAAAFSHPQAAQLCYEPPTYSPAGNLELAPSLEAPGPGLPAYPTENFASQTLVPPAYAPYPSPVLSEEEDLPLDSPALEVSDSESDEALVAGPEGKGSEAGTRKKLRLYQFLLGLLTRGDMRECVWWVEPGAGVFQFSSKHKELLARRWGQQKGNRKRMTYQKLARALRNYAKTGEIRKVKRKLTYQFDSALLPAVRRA
Chain of ELF1 (P32519 whole entry): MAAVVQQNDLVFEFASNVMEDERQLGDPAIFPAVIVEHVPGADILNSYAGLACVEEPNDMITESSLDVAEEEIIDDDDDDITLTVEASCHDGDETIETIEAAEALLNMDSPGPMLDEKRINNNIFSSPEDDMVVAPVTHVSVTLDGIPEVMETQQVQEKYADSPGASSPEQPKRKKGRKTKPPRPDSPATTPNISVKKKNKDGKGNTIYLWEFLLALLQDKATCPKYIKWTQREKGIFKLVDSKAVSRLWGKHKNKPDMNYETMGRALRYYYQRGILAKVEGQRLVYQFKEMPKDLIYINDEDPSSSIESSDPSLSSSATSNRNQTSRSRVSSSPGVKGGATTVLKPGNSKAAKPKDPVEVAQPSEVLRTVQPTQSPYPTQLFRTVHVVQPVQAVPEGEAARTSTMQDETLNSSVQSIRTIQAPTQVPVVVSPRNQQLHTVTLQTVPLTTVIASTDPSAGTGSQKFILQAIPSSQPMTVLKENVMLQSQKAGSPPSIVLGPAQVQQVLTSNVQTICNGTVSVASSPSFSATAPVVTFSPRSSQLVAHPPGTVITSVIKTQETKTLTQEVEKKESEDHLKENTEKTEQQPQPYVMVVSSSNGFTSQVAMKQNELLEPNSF

CATACT: the binding signal with FLI1 was 1.34 fold enrichment (6-mer frequency, TF over GST control); with ELK1 it was 1.29 fold enrichment (6-mer frequency, TF over GST control); with GABPA, 1.36 fold enrichment (6-mer frequency, TF over GST control); with ERG, 1.27 fold enrichment (6-mer frequency, TF over GST control); in the test with ELF1, 1.34 fold enrichment (6-mer frequency, TF over GST control); with EHF, 1.31 fold enrichment (6-mer frequency, TF over GST control). In addition, the binding signal was 1.33 fold enrichment (6-mer frequency, TF over GST control) with SPI1; 1.29 fold enrichment (6-mer frequency, TF over GST control) with SPIB; 1.29 fold enrichment (6-mer frequency, TF over GST control) with ELK3.
Regarding CGTTTT, the binding signal with FLI1 is 1.16 fold enrichment (6-mer frequency, TF over GST control); in the test with ELK1, 1.16 fold enrichment (6-mer frequency, TF over GST control); with GABPA, 1.34 fold enrichment (6-mer frequency, TF over GST control); with ERG it was 1.36 fold enrichment (6-mer frequency, TF over GST control); with ELF1 it was 1.17 fold enrichment (6-mer frequency, TF over GST control); with EHF, 1.27 fold enrichment (6-mer frequency, TF over GST control). The binding signal is 1.29 fold enrichment (6-mer frequency, TF over GST control) with SPI1; 1.32 fold enrichment (6-mer frequency, TF over GST control) in the test with SPIB; 1.12 fold enrichment (6-mer frequency, TF over GST control) in the test with ELK3.
As for TAAGTT, the binding signal was 1.23 fold enrichment (6-mer frequency, TF over GST control) with FLI1; 1.39 fold enrichment (6-mer frequency, TF over GST control) with ELK1; 1.33 fold enrichment (6-mer frequency, TF over GST control) with GABPA; 1.25 fold enrichment (6-mer frequency, TF over GST control) with ERG; 1.3 fold enrichment (6-mer frequency, TF over GST control) with ELF1; 1.38 fold enrichment (6-mer frequency, TF over GST control) with EHF. The binding signal was 1.31 fold enrichment (6-mer frequency, TF over GST control) with SPI1; 1.35 fold enrichment (6-mer frequency, TF over GST control) with SPIB; 1.27 fold enrichment (6-mer frequency, TF over GST control) with ELK3.
Regarding AGCAAT, the binding signal was 1.07 fold enrichment (6-mer frequency, TF over GST control) with FLI1; 1.15 fold enrichment (6-mer frequency, TF over GST control) with ELK1; 1.09 fold enrichment (6-mer frequency, TF over GST control) with GABPA; 1.11 fold enrichment (6-mer frequency, TF over GST control) with ERG; 1.18 fold enrichment (6-mer frequency, TF over GST control) in the test with ELF1; 1.1 fold enrichment (6-mer frequency, TF over GST control) with EHF. Besides, the binding signal is 1.1 fold enrichment (6-mer frequency, TF over GST control) with SPI1; 1.18 fold enrichment (6-mer frequency, TF over GST control) in the test with SPIB; 1.05 fold enrichment (6-mer frequency, TF over GST control) with ELK3.
As for TGTTAA, the binding signal with FLI1 is 1.11 fold enrichment (6-mer frequency, TF over GST control); in the test with ELK1 it was 1.15 fold enrichment (6-mer frequency, TF over GST control); in the test with GABPA, 1.17 fold enrichment (6-mer frequency, TF over GST control); with ERG, 1.11 fold enrichment (6-mer frequency, TF over GST control); with ELF1 it was 1.09 fold enrichment (6-mer frequency, TF over GST control); in the test with EHF, 1.03 fold enrichment (6-mer frequency, TF over GST control). Also, the binding signal with SPI1 was 1.07 fold enrichment (6-mer frequency, TF over GST control); with SPIB it was 1.13 fold enrichment (6-mer frequency, TF over GST control); with ELK3, 1.15 fold enrichment (6-mer frequency, TF over GST control).
In the case of TAACAA, the binding signal in the test with FLI1 was 1.22 fold enrichment (6-mer frequency, TF over GST control); with ELK1, 1.22 fold enrichment (6-mer frequency, TF over GST control); with GABPA, 1.14 fold enrichment (6-mer frequency, TF over GST control); in the test with ERG it was 1.18 fold enrichment (6-mer frequency, TF over GST control); in the test with ELF1, 1.2 fold enrichment (6-mer frequency, TF over GST control); with EHF it was 1.19 fold enrichment (6-mer frequency, TF over GST control). Also, the binding signal was 1.14 fold enrichment (6-mer frequency, TF over GST control) with SPI1; 1.13 fold enrichment (6-mer frequency, TF over GST control) in the test with SPIB; 1.34 fold enrichment (6-mer frequency, TF over GST control) with ELK3.
Consider CTTAGA, for which the binding signal with FLI1 is 1.13 fold enrichment (6-mer frequency, TF over GST control); with ELK1, 1.11 fold enrichment (6-mer frequency, TF over GST control); with GABPA it was 1.17 fold enrichment (6-mer frequency, TF over GST control); with ERG it was 1.09 fold enrichment (6-mer frequency, TF over GST control); with ELF1 it was 1.08 fold enrichment (6-mer frequency, TF over GST control); with EHF it was 1.1 fold enrichment (6-mer frequency, TF over GST control). Besides, the binding signal with SPI1 is 1.11 fold enrichment (6-mer frequency, TF over GST control); with SPIB, 1.11 fold enrichment (6-mer frequency, TF over GST control); in the test with ELK3, 1.02 fold enrichment (6-mer frequency, TF over GST control).
